Consider one sequence from PMC7862700, “An all-to-all approach to the identification of sequence-specific readers for epigenetic DNA modifications on cytosine”.

Holding throughout (experiment): DAPPL (digital affinity profiling via proximity ligation, sequencing); 10 mM Tris-HCl pH 7.5, 50 mM NaCl, 1 mM DTT, 4% glycerol, room temperature, 30 min; GST-TFs on glutathione beads, 16-mer random dsDNA library, 0.1% formaldehyde crosslink after washing; high values mean tight binding
Holding throughout (conditions): protein: recombinant; tags: N-terminal GST; dsDNA, one strand shown

In assay [1] the target is T1, GABPA (Homo sapiens, UniProt Q06546 1-454).
T1 sequence: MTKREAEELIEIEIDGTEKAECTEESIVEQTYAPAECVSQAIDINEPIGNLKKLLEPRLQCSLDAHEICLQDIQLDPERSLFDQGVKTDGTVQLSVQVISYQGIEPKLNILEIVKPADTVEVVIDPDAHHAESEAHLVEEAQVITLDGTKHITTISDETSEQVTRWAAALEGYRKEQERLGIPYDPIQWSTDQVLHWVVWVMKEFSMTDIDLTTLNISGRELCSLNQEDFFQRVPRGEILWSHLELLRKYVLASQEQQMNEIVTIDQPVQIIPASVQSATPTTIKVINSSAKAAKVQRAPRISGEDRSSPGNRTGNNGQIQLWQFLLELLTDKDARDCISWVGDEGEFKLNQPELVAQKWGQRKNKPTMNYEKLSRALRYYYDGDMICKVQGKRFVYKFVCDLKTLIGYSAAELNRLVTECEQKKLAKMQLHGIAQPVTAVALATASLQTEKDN
An outline of the steps: (§1)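 Binding signal is each hexamer's read frequency for a factor divided by its frequency in the tag-only sample. The factors were GST-fused human transcription factors from yeast, captured on glutathione beads, DNA-barcoded and pooled with that sample. Pools were incubated with 200 nmole of a random double-stranded 16-mer DNA library in Tris/NaCl/DTT/glycerol buffer at room temperature for 30 min, then washed, crosslinked with 0.1% formaldehyde, proximity-ligated with BsaI/T4 ligase (1 h, 37 °C), PCR-amplified and sequenced on an Illumina NextSeq500.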

For assay [2], the target named is T2, ERG (Homo sapiens, UniProt P11308 1-479).
T2 sequence: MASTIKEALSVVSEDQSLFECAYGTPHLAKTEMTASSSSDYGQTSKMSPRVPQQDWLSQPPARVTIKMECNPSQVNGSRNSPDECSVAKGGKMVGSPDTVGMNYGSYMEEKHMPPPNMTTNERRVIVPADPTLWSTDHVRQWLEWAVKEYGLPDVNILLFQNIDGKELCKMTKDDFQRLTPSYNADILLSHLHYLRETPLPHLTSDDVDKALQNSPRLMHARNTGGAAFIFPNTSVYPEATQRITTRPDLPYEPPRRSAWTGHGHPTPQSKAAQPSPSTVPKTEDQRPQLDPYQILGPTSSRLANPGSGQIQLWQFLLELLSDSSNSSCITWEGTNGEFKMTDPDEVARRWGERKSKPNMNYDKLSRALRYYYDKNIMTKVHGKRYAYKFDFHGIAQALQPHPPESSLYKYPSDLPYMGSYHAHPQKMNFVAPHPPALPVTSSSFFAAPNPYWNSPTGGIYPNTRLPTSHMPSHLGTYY
An outline of the steps: as §1

The target in assay [3] is ELF1 (Homo sapiens, UniProt P32519 1-619). An outline of the steps: as §1
Chain of ELF1 (P32519 whole entry): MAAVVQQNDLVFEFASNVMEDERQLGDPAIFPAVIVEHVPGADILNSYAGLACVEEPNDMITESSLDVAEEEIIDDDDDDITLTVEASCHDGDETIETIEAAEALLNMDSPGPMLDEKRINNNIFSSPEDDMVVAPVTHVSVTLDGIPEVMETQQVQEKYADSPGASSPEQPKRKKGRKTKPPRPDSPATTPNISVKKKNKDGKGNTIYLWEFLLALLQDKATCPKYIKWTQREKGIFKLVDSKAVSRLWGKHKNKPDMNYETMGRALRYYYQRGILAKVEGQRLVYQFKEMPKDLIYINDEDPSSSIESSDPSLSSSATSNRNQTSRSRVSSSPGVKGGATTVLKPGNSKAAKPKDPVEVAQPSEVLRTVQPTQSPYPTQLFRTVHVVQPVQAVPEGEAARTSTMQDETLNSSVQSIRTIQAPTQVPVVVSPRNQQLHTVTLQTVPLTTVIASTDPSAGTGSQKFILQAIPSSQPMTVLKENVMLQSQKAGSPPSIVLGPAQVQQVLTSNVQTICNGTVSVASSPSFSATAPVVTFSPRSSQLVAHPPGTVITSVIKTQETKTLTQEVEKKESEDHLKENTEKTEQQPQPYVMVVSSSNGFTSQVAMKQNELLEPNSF
Assay [4] concerns the target T3, EHF (Homo sapiens, UniProt Q9NZC4 1-300).
T3 sequence: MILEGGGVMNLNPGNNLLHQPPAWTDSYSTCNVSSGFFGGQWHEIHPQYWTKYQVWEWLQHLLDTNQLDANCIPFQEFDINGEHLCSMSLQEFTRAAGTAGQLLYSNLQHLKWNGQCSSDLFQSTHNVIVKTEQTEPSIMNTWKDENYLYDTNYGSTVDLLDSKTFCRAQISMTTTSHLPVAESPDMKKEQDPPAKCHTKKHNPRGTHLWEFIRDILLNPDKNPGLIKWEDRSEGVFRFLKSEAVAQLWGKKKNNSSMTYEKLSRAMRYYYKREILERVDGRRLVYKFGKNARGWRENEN
An outline of the steps: as §1

For assay [5], the target named is SPI1 (Homo sapiens, UniProt P17947 1-270). A digest of the protocol:
as §1

Assay [6] addresses SPIB (Homo sapiens, UniProt Q01892 1-262). An outline of the steps:
as §1

Assay [7] deals with ETV5 (Homo sapiens, UniProt P41161 1-510). A digest of the protocol:
as §1

Assay [8] concerns the target T4, ELK4 (Homo sapiens, UniProt P28324-2 1-405).
T4 sequence: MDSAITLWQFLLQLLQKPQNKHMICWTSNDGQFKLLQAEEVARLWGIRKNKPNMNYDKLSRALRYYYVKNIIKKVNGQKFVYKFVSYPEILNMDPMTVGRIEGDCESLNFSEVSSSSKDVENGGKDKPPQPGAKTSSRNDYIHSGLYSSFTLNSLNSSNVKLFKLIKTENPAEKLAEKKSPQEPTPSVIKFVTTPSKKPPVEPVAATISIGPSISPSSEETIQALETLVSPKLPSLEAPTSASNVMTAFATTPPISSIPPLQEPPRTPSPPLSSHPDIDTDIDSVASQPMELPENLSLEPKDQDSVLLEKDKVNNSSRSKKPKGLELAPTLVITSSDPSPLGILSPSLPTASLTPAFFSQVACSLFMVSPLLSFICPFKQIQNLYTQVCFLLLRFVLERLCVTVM
An outline of the steps:
as §1

The target in assay [9] is T5, ETV2 (Homo sapiens, UniProt O00321 1-342).
T5 sequence: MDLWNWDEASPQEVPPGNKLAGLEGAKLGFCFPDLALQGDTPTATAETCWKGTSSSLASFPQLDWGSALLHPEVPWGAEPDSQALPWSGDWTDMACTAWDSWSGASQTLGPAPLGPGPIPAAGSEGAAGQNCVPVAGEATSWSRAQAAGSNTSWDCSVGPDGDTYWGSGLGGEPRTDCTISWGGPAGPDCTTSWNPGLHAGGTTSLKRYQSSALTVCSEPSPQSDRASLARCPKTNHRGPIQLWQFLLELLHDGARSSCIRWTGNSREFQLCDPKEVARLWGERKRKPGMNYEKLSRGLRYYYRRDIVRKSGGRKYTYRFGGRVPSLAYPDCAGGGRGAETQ
An outline of the steps: as §1

In assay [10] the target is T6, ELF3 (Homo sapiens, UniProt P78545 1-371).
T6 sequence: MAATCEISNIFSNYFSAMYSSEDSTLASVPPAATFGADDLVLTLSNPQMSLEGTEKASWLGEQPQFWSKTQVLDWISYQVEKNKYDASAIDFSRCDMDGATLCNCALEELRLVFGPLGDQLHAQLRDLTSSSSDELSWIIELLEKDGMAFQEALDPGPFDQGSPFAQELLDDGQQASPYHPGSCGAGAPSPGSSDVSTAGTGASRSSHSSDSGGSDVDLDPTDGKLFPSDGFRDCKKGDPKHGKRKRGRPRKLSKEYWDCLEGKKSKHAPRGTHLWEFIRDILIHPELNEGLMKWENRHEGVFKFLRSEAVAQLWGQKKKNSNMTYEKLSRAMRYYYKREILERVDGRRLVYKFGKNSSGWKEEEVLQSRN
An outline of the steps: as §1

Assay [11] has as its target ETV1 (Homo sapiens, UniProt P50549 1-477). A digest of the protocol: as §1
Assay [12] deals with T7, ERF (Homo sapiens, UniProt P50548 1-548).
T7 sequence: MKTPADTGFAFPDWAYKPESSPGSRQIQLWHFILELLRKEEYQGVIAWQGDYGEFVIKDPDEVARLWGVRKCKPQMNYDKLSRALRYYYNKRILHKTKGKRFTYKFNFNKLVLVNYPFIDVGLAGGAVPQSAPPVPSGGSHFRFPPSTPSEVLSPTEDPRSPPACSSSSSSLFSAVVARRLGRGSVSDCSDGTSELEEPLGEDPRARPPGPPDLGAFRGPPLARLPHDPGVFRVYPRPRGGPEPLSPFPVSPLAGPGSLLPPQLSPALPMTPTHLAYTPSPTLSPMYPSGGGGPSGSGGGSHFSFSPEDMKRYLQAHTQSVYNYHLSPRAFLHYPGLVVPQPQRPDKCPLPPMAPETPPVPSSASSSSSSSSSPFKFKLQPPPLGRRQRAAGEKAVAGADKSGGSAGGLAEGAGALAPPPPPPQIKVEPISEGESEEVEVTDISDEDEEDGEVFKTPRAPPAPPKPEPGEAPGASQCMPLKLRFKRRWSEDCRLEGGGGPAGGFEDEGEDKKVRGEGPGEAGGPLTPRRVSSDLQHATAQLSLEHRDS
An outline of the steps: as §1

Assay [13] deals with T8, ETV3L (Homo sapiens, UniProt Q6ZN32 1-361).
T8 sequence: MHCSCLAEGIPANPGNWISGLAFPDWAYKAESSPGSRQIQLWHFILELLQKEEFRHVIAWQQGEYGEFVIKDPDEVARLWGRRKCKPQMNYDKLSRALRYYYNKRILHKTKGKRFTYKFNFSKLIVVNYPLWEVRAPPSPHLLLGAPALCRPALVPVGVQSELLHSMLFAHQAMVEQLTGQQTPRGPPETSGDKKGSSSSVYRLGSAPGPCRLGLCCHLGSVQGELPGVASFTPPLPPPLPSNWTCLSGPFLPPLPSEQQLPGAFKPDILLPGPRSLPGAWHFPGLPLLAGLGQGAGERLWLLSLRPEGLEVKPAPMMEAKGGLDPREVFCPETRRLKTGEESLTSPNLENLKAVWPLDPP
An outline of the steps:
as §1

In assay [14] the target is T9, ETV3 (Homo sapiens, UniProt P41162-2 1-143).
T9 sequence: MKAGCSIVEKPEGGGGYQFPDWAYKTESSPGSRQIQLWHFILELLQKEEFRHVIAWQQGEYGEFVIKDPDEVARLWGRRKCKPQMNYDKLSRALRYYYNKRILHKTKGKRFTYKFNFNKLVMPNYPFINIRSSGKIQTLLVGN
An outline of the steps: as §1

Chain of SPIB (Q01892 whole entry): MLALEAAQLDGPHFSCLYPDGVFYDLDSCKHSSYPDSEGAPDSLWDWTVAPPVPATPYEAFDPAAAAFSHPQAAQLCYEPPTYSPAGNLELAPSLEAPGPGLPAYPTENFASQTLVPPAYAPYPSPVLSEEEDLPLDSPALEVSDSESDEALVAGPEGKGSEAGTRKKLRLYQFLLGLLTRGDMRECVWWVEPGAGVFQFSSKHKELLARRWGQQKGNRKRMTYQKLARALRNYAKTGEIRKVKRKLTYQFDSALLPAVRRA
Chain of ETV5 (P41161 whole entry): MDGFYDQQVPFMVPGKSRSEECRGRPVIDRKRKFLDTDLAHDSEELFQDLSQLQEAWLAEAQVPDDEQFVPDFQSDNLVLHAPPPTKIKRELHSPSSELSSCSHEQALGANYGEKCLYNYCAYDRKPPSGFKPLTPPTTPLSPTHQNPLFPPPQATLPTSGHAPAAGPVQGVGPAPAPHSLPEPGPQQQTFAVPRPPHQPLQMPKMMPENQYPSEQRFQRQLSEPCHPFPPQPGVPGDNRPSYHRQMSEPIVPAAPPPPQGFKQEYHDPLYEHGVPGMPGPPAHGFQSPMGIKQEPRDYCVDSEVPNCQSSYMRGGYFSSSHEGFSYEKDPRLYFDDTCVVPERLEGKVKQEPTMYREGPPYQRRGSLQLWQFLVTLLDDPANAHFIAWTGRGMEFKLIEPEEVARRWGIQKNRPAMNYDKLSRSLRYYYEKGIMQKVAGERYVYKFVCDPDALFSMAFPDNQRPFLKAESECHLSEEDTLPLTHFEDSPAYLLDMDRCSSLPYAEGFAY
Chain of ETV1 (P50549 whole entry): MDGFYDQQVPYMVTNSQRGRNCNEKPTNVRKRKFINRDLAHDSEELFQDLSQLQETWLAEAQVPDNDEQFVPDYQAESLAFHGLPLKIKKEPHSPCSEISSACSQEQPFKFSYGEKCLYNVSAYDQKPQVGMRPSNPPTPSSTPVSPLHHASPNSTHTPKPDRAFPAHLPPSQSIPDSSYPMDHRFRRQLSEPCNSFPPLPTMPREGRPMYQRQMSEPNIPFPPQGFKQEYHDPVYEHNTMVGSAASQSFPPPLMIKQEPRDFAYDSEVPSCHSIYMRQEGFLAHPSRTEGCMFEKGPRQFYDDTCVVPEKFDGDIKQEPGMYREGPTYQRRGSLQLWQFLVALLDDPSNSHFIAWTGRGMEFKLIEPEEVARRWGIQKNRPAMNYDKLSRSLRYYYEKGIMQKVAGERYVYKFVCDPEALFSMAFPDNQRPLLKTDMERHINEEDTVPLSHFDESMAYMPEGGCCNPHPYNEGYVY

In the case of TGAAAT, the binding signal was 1.03 fold enrichment (6-mer frequency, TF over GST control) in assay [1]; 1.02 fold enrichment (6-mer frequency, TF over GST control) in assay [2]; 1 fold enrichment (6-mer frequency, TF over GST control) in assay [3]; 1.01 fold enrichment (6-mer frequency, TF over GST control) in assay [4]; 1.02 fold enrichment (6-mer frequency, TF over GST control) in assay [5]; 1.01 fold enrichment (6-mer frequency, TF over GST control) in assay [6]. For the same sequence, the binding signal was 1.07 fold enrichment (6-mer frequency, TF over GST control) in [7]; 1.04 fold enrichment (6-mer frequency, TF over GST control) in assay [8]; 1.04 fold enrichment (6-mer frequency, TF over GST control) in assay [9]; 1.09 fold enrichment (6-mer frequency, TF over GST control) in assay [10]; 1.08 fold enrichment (6-mer frequency, TF over GST control) in [11]; 1.01 fold enrichment (6-mer frequency, TF over GST control) in assay [12]. The binding signal was 1.04 fold enrichment (6-mer frequency, TF over GST control) in assay [13] and 1.03 fold enrichment (6-mer frequency, TF over GST control) in assay [14].
